Assay outcomes (PubChem BioAssay)
This is a sample that favours compounds with a hit; in the whole collection about 2.3% have one here.
mIDH1 inhibitor = blocks human mutant IDH1 R132H enzyme; Potency, µM (series often up to 76.6 µM), for inactives: at the highest dose activity change, negative = inhibition, most hits filed as inhibitors; actives 0.093% (n = 390,000); IDH1-R132H enzyme, NADPH consumption, diaphorase/resazurin fluorescence; note: potency is the fitted concentration of half-maximal effect; % is set by controls: 0 for no effect and ±100 for the full control effect; nearly all actives have a fitted effect of over 65% in size
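IDH1-R132H (0.5 ug/mL) preincubated 30 min with compound, then NADPH (0.016 mM) and alpha-KG (2 mM) added; 80 min at RT, pH 7.5. Remaining NADPH coupled via diaphorase/resazurin to fluorescence (540/590 nm); concentration-response curves normalized to no-enzyme control.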
Nrf2 activator = activators of Nrf2 (ARE) signaling; AREc32 ARE-luciferase reporter (MCF7-derived line), luminescence, 24 h; Potency, µM (highest dose often 46.1 µM), inactives show at the top dose activation, most hits filed as activators; actives 0.31% (n = 410,000); note: potency is the fitted concentration of half-maximal effect; % of control where 0% means no effect; nearly all actives have a fitted effect of over 65% in size
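For detection, Steady-Glo was added and plates sat 30 min at RT; before that, AREc32_Fluc cells grown overnight in OPTI-MEM/5% FBS had been treated with 23 nL compound for 24 hr at 37 deg C.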
A549 viability = kills or reduces viability of A549 cells in Nrf2 counter-screen. AID 504648. A549 ARE-Fluc cells, CellTiter-Fluor viability, 18-24 h. actives 0.16% (n = 390,000). Potency, µM (highest dose often 46 µM), inactives show top-dose activity change, negative = cytotoxicity, most hits filed as inhibitors; note: potency is the fitted concentration of half-maximal effect; % is set by controls: 0 for no effect and ±100 for the full control effect
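A549 ARE-Fluc cells in 5% FBS OPTI-MEM, 5000 cells/well, rested 2 h then exposed to compounds in concentration-response for 18-24 h at 37 °C. Viability by CellTiter-Fluor fluorescence (Ex 405/Em 525) after 30 min; luciferase luminescence (BugLite, 15 min, RT) read afterwards.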
Apoferritin bind = binds horse apoferritin like a general anesthetic. P02791. apoferritin/1-aminoanthracene competitive binding, fluorescence. Potency, µM (highest dose often 77.5 µM), inactives show at the highest dose activity change, negative = displacement, most hits filed as inhibitors. actives 0.074% (n = 350,000). AID 485281; note: potency is the fitted concentration of half-maximal effect; % is set by controls: 0 for no effect and ±100 for the full control effect; nearly all actives have a fitted effect of over 20% in size
Target sequence (P02791 2-175 limits assumed): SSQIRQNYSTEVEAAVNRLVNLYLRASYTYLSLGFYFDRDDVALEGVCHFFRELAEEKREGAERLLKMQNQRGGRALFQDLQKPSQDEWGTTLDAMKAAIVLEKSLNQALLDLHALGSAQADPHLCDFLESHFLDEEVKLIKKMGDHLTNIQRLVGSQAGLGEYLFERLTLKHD
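In PBS, apoferritin at 10 uM is loaded with 1-AMA from a 50% saturated solution. After 10 min of compound exposure at ambient temperature, reduced 535 nm fluorescence indicates probe displacement.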
Giardia killer = kills Giardia lamblia. Giardia lamblia trophozoite viability. actives 0.15% (n = 340,000). activity change, % at 7.66 µM, hits read low; in the data active = activity change below about -80%; inconclusive = between about -30% and that limit;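 note: parasites exposed to compound for two days anaerobically before the ATP read; % is set by controls: 0 for no effect and ±100 for the full control effect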
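Luminescent ATP signal served as the viability read-out, measured 15-30 min after adding ATP detection reagent to trophozoites that had been incubated with compounds for 48 hrs at 37 deg C anaerobically at 100 cells/well.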
Nrf2 block = Nrf2 pathway inhibition; A549 ARE-Fluc reporter, luciferase luminescence, 18-24 h; Potency, µM (top dose mostly 46 µM), without a hit: top-dose activity change, negative = inhibition, actives largely listed as inhibitors; actives 2.1% (n = 360,000); AID 504444; note: potency is the fitted concentration of half-maximal effect; % is set by controls: 0 for no effect and ±100 for the full control effect; nearly all actives have a fitted effect of over 60% in size
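Nrf2 function is reported as luminescence of an ARE-controlled luciferase in A549 cells. Compounds were tested at several concentrations, and a CellTiter-Fluor read on the same wells flagged cytotoxicity.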
Starred values were filed as active, the others as inactive; ? = inconclusive; . = no result given; [ ] = dose if it differs, or a comment. Unless noted, calls come from the whole dose curve; as a rule, active = well fitted curve in the direction sought with a large enough effect; inconclusive = small, poorly fitted or top-dose-only effect, or another doubt; inactive = no such curve, though single readings can be large; an effect the other way counts as inactive or inconclusive.

SMILES	mIDH1 inhibitor	Nrf2 activator	A549 viability	Apoferritin bind	Giardia killer	Nrf2 block
Cn1nc(-c2ccc(OCC(=O)Nc3ccccc3)cc2)c2ccccc2c1=O	3%	1%	-3%	-14%	4	?
O=C(Nc1ccc(Br)cc1)c1cccc(S(=O)(=O)Nc2ccccn2)c1	9%	1%	?	-3%	11	13µM*
Cc1ccc(N(C(C)C(=O)Nc2cc(Cl)ccc2Oc2ccccc2)S(C)(=O)=O)cc1 (configuration not stated)	4%	2%	0%	36%	18	21µM*
O=C1c2ccccc2NC(c2ccccc2O)N1Cc1ccccc1 (configuration not stated)	.	.	-1%	.	.	11%
COCCNC(=O)c1ccc(-n2c(-c3ccccc3)cc3c2CCC(C)C3)cc1 (configuration not stated)	-8%	10µM*	-1%	5%	.	7%
Cc1cc(-c2ccccc2)nc2[n+]1CCN2C	0%	0%	-15%	9%	-5	5.2µM*
CCOC(=O)C(=CNc1ccc2c(c1)nnn2-c1ccc(Cl)cc1)C(=O)OCC	2%	4%	?	-7%	-3	29µM*
Cc1cc(/C=C2\SC(=S)N(C)C2=O)c(C)n1-c1cccc(O)c1	-5%	0%	?	-4%	-13	14%
Cc1ccc(-n2nc(C)c(C(=O)NCCCN3CCN(c4cccc(Cl)c4)CC3)c2-n2cccc2)cc1	13%	-1%	?	157%	.	16µM*
O=C(CN(CCc1ccccc1)S(=O)(=O)c1ccccc1)NCc1ccc(Cl)cc1	2%	0%	-13%	37%	.	21µM*
Cc1ccccc1NCc1ccc([N+](=O)[O-])s1	-5%	11%	0%	8.9µM*	-20	6%
CCN(C(=O)C(C)N1C(=O)/C(=C/c2ccco2)SC1=S)C1CCS(=O)(=O)C1 (configuration not stated)	11%	25%	15µM*	-19%	-5	?
Cc1cccc(NC(=O)c2cc3n(n2)C(C(F)(F)F)CC(c2ccc4c(c2)OCO4)N3)c1 (configuration not stated)	4%	-1%	-13%	-13%	15	.
COc1cccc(OCC(=O)NN=C2c3ccccc3-c3ccccc32)c1	8%	-1%	2%[1.84 µM]	-18%	11	18µM*
CC(C)Oc1ccccc1C1CC(=O)Nc2cc3c(cc21)OCO3 (configuration not stated)	24%	-1%	?	-20%	-16	7.3µM*
Cc1cccc(NCc2ccc([N+](=O)[O-])s2)c1	21%	11%	-8%	16µM*	11	0%
Fc1ccc(CSc2ccc3nnc(-c4cccnc4)n3n2)cc1	2%	0%	-1%	-14%	-11	9.2µM*
COCc1c(C(=O)OCC(=O)c2c(N)n(CC(C)C)c(=O)n(C)c2=O)oc2ccccc12	0%	-1%	-4%	?	-14	21µM*
O=S(=O)(c1ccccc1)c1nnn2c1nc(NC1CCN(Cc3ccccc3)CC1)c1cc(Cl)ccc12	1%	-1%	?	-11%	-4	6.5µM*
CCc1ccc(NC(=O)CSC2=Nc3ccccc3C3=NC(CC(=O)NCc4cccs4)C(=O)N23)cc1 (configuration not stated)	3%	6%	-6%	?	.	.
O=C(CSc1nnc(-c2cc3ccccc3cc2O)n1Cc1ccco1)c1ccc(F)cc1	-5%	9%	.	?	-9	23µM*
Cc1ccc(CNC(=O)CSCc2nc(-c3ccc(Cl)cc3)oc2C)cc1	-2%	-1%	-8%	-11%	.	21µM*
CCCC[C@]12Cc3c(ccc4ccccc34)C(O1)C1=C(O2)C(=O)c2ccccc2C1=O	.	.	.	-18%[15.3 µM]	.	.
COc1cc(NC(=O)c2cnc3c(-c4ccc(F)cc4)c(C)nn3c2C)cc(OC)c1	0%	-1%	-7%	-7%	.	-1%
CNC(=O)c1ccc(CN(C)C(=O)/C=C/c2ccc(S(=O)(=O)N3CCCCCC3)cc2)cc1	-15%	0%	.	.	.	.
